# VP16 counter = Gal4-VP16 reporter inhibition counter-screen | Potency, µM (series often up to 53.6 µM), for the others: at the top dose activity, negative = inhibition, hits mostly inhibitors | hit rate 3.5% among 310,000 | Drosophila S2 Gal4-VP16 UAS-luciferase, luminescence, 20 h;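 further: Gal4-VP16 expression switched on by copper sulfate through the metallothionein promoter; potency means the concentration at half of the fitted maximal effect; on the % scale 0 is the no-effect control and ±100 the full control effect; nearly all actives have a fitted effect of over 50% in size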
# TRPV1 ag = activates the human vanilloid receptor TRPV1 | TRPV1-expressing cells, Fluo-8 calcium influx, agonist mode | activation, % at 8.33 µM | hit rate 0.19% among 320,000; in the data active means activation above about 80%; inconclusive means between about 30% and that limit; further: 0% is about no effect
# Target sequence (Q8NER1 whole entry, looked up): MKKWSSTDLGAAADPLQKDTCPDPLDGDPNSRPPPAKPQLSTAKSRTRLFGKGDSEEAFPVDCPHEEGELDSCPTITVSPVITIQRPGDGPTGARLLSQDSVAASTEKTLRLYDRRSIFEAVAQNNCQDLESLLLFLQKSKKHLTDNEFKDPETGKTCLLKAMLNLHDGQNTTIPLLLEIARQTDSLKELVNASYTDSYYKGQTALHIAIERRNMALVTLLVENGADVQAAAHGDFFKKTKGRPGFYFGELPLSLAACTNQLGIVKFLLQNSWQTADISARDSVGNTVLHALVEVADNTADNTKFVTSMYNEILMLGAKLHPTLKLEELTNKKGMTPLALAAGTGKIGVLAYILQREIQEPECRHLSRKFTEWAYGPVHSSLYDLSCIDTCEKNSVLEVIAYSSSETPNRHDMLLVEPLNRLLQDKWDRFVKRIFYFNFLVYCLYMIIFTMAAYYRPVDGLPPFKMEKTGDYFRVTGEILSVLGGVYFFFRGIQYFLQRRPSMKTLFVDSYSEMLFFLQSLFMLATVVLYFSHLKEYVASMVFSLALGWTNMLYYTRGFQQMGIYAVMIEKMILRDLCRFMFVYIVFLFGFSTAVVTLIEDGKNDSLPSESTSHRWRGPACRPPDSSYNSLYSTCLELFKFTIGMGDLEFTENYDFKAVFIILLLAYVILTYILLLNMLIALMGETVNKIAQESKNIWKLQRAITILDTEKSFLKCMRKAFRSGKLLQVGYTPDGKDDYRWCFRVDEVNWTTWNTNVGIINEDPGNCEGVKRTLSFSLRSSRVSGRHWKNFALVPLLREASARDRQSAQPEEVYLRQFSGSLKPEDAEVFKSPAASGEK
#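 TRPV1-expressing cells were cultured overnight at 35.5C and loaded with Fluo-8 calcium dye for 40 to 90 min at room temperature. After a 10 s baseline, compound was added and calcium influx was read kinetically for 3 min (ex 480/em 520 nm).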
# uPA surface inh = blocks generation of uPA at the cell surface. cell surface uPA generation assay, qHTS. Potency, µM (doses to about 38.3 µM), for the others: at the top dose activity change, negative = inhibition, usual class: inhibitors. hit rate 0.31% among 330,000; active means well fitted inhibition curve with a large enough effect; inconclusive means small, poorly fitted or top-dose-only effect; inactive means no such curve, though single readings can be large or run the other way; tested in mouse RAW 264.7 cells; further: potency means the concentration at half of the fitted maximal effect; on the % scale 0 is the no-effect control and ±100 the full control effect; nearly all actives have a fitted effect of over 55% in size
# RORgamma inh = inhibitors of mouse ROR gamma transcriptional activity | Drosophila S2 Gal4-RORgamma UAS-luciferase reporter, 20 h | Potency, µM (top dose mostly 53.6 µM), without a hit: top-dose activity change, negative = inhibition, usual class: inhibitors | hit rate 5.4% among 310,000; further: potency means the concentration at half of the fitted maximal effect; on the % scale 0 is the no-effect control and ±100 the full control effect; nearly all actives have a fitted effect of over 60% in size
#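 Luminescence from a UAS-regulated Photinus luciferase reporter in stably transfected Drosophila Schneider cells is measured; decreased signal marks ROR gamma inhibition. Fusion expression is induced by 700 uM copper sulfate for 20 hr.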
# TRPV1 potentiator = human TRPV1 potentiation | TRPV1-expressing cells, Fluo-8 calcium influx, capsaicin EC20 potentiation | potentiation, % at 8.33 µM | hit rate 0.02% among 320,000; in the data active means potentiation above about 80%; inconclusive means between about 30% and that limit; further: 0% is about no effect
#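 Fluo-8 calcium influx in TRPV1-expressing cells, kinetic read (ex 480/em 520 nm). Compound added and read 3 min for agonist activity, followed by capsaicin at EC20 final and 2 min further read for enhancement.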
# Active calls of the source: *; ? = inconclusive; · = no result shown; ! = repeats disagree; [ ] = another dose, or the depositor's remark. Shown are actives, neighbours in structure and some others; about 5.8% of the full set was active somewhere. Unless noted, the call rests on the fitted dose curve; in most records, active means well fitted curve in the direction sought with a large enough effect; inconclusive means small, poorly fitted or top-dose-only effect, or another doubt; inactive means no such curve, though single readings can be large; an effect the other way counts as inactive or inconclusive.
SMILES,VP16 counter,TRPV1 ag,uPA surface inh,RORgamma inh,TRPV1 potentiator
CN(Cc1ccccc1)C(=O)c1ccc(NC(=O)Cc2ccc(NC(=O)C3CCCN(C(=O)C4CCCC4)C3)cc2)cc1 (configuration not stated),·,·,4.5%,·,·
CN(C)/N=C/C=C1\CCC/C(=C\c2ccc(F)c(F)c2)C1=O,?,9.7,-7.7%,?,-7.2
COc1ccc(C(=O)N2CCC3(CCCN(C)C3)CC2)cc1,-4.8%,·,·,-22.3%,·
Cc1onc(-c2c(F)cccc2Cl)c1C(=O)Nc1ccc(Cl)c(S(=O)(=O)N(C)C)c1,·,-0.5,2.7%,·,?
CC(=O)OC/C=C(C)/C=C/C=C(C)/C=C/C1=C(C)CCCC1(C)C,22.5%,·,·,-6.1%,·
O=c1c(Cc2ccccc2)c(O)ccn1C1CCCCCCC1,2.0%,16.5,-3.5%,1.1%,0.2
O=C(N/N=C/c1ccc(F)cc1)c1ccc(-n2cnnn2)cc1,·,?,-4.2%,·,-29.5
S=C(NCCC(c1ccccc1)c1ccccc1)Nc1ccc(Cl)cc1,?,?,7.8%,7.94µM*,-15.6
CC(=O)c1ccc(S(=O)(=O)Nc2ccc(C(=O)N3CCC3)cc2)cc1,·,-1.1,-1.0%,·,-2.4
C/C(CC(=O)Nc1ccc(N(C)C)cc1)=N\NC(=O)c1ccccc1O,?,?,-6.7%,23.4%[1.91 µM],-14.0
O=C(N/N=C(\Cc1ncc[nH]1)c1ccccc1)c1ccccc1,-9.0%[10 µM],4.2,·,11.2µM*,-10.9
COc1ccc(/C=N/NC(=O)c2cccc([N+](=O)[O-])c2)cc1OS(=O)(=O)c1ccc(C)cc1,?,6.5,-7.8%,3.98µM*,-16.5
COc1ccc2c(c1)O[C@@H](c1cccc(C(F)(F)F)c1)[C@H](OC(=O)NCc1ccc3c(c1)OCO3)C2=O,0.9%,·,·,-5.9%,·
CCn1c(=S)[nH]c2cc(Cl)ccc21,25.1µM*,-6.0,-13.7%,5.62µM*,?
CCC1=NN(C(=O)COc2ccccc2)C(O)(c2ccc(Br)cc2)C1 (configuration not stated),-11.6%,2.1,-0.7%,-11.6%,7.3
S=C(NCCCc1ccccc1)Nc1ccc(Cl)cc1,5.01µM*,?,4.5%,4.47µM*,-6.0
O=C(Nc1ccc2c(c1)CCC2)c1ccc(F)cc1,?,?,-2.4%,?,-6.1
O=C(NCc1ccccc1)NCC12CC3CC(CC(C3)C1)C2,0.3%,?,3.3%,1.4%,-7.7
C=CCn1c(-c2cccn(Cc3ccccc3)c2=O)n[nH]c1=S,-29.3%,·,5.2%,11.2µM*,·
CCOCCCn1c(-c2ccc(Cl)cc2)n[nH]c1=S,10µM*,1.7,-1.6%,5.01µM*,-0.3
COc1cccc2c1C(=O)C=C(C)C2=O,7.08µM*,-1.4,-18.1%,11.2µM*,8.3
S=C(NCc1ccccc1)Nc1ccc(Cl)cc1,?,?,2.0%,4.47µM*,-10.3
CN(C)C(=O)CCSC(SCCC(=O)O)c1cccc(/C=C/c2ccc3ccc(Cl)cc3n2)c1 (configuration not stated),-3.5%,·,·,?,·
Cc1ccc2[nH]c(O)c(N=NC(N)=S)c2c1,1.8%,-0.2,4.8%,20.3%,-23.9
CC(C)c1ccccc1NC(=O)COc1ccc(C(=O)NCCc2ccccc2)cc1,17.8µM*,-0.9,-3.0%,?,5.7
SMILES,VP16 counter,TRPV1 ag,uPA surface inh,RORgamma inh,TRPV1 potentiator
Cc1cccc(C)c1NC(=S)NC(=O)c1ccc(Br)o1,?,2.4,-2.2%,3.16µM*,-4.9
COc1ccc2cc(C(C)C(=O)N3CCC(C)CC3)ccc2c1 (configuration not stated),-1.9%,14.3,-0.5%,7.6%,-0.4
CCOC(=O)N1N=C(C)CC1(O)c1ccc(Cl)cc1 (configuration not stated),4.3%,-0.6,5.3%,-15.9%,17.2
CC[C@H](C)[C@H](NC(=O)[C@H](CCC(=O)O)NC(=O)CNC(=O)[C@@H](NC(=O)[C@@H]1CCCN1C(=O)[C@@H](NC(=O)[C@@H]1CCCN1C(=O)[C@@H]1CCCN1C(=O)[C@H](CC(N)=O)NC(=O)[C@H](CC(N)=O)NC(=O)[C@@H](NC(=O)[C@H](CCSC)NC(=O)[C@H](Cc1c[nH]c2ccccc12)NC(=O)CNC(=O)[C@@H](NC(=O)[C@H](CCC(N)=O)NC(=O)[C@@H](N)CCC(=O)O)[C@@H](C)CC)[C@@H](C)O)[C@@H](C)CC)C(C)C)C(=O)O,-5.0%,·,·,-25.7%,·
CCc1nc(N2CCN(C(=S)NCCCOC)CC2)c2c3c(sc2n1)CCCC3,?,?,1.6%,14.1µM*,2.1
COc1ccc(C(=O)NC(=S)N(C)C2CCCCC2)cc1,3.98µM*,?,-0.8%,2µM*,-11.0
CCN(CC)c1ccc(/C=N/NC(=O)c2c(-c3ccccc3)noc2C)cc1,?,0.6,-3.7%,11.2µM*,24.7
CNCc1ccccc1Sc1cccc(O)c1,-7.8%,0.8,-1.8%,0.4%,9.2
COc1ccc(NC(=O)/C(Cl)=C(/Cl)S(=O)Cc2ccc(Cl)cc2)cn1 (configuration not stated),2.82µM*,7.2,23.8%,0.794µM*,-4.6
CCN(C1CCCCC1)S(=O)(=O)c1ccc(S(=O)(=O)NCc2ccncc2)cc1,17.8µM*,·,-11.9%,-0.9%,·
COc1ccc2c(c1)O[C@@H](c1ccc3c(c1)OCO3)[C@H](OC(=O)NCc1ccc3c(c1)OCO3)C2=O,-8.9%,·,·,-8.6%,·
O=[N+]([O-])c1cccc(C2=NC(c3ccccc3)CO2)c1 (configuration not stated),-12.1%,0.8,13.3%,-1.3%,3.6
CC(/C=C1\SC(=S)N(CCCC(=O)Nc2ccc(C(=O)O)cc2)C1=O)=C\c1ccccc1,-22.1%,2.4,4.9%,-4.2%,10.1
CCn1c(=N)n(CC(=O)C23CC4CC(CC(C4)C2)C3)c2ccccc21,8.91µM*,-10.4,-0.4%,3.98µM*,-5.2
CCCNC(=O)CSCc1nc(-c2ccc(SC)cc2)oc1C,12.4%,15.4,-0.2%,-7.5%,-24.9
O=S(=O)(Cc1ccccc1)c1nnnn1C1CCCCC1,-2.2%,·,·,0.7%,·

# High-throughput results: PubChem BioAssay, National Center for Advancing Translational Sciences (NCATS)
